Source: ChEMBL document CHEMBL3988442, “University of Dundee, Small-Polar-MMV Screening Library” (2021)
Hit rate of the full screen: of about 48,000 compounds, about 13,000 (27%) showed an effect of 50% or more. Some of the results follow.

test system: Wolbachia pipientis; assay: Anti-Wolbachia Cell-Based Screen; assay type: functional; design: scale not given: in the data most compounds retested in dose-response had high values; conditions: 5 µM

| SMILES | Percent Effect [%] |
| --- | --- |
| CC1(C)CN(CC(F)(F)F)CCN1CC(=O)N1CCCCC1 | -2.434 |
| CCOCC(=O)Nc1cc(-c2cccc(F)c2F)n[nH]1 | 91.5 |
| COc1ccc(-c2nc(CNCCn3cccn3)cs2)cc1 | 30.25 |
| CN(Cc1ccco1)C(=O)C1CSCN1C(=O)C1CCC1 (configuration not stated) | 111.9 |
| COCCOCC(=O)NC(C#N)c1c(F)cccc1Cl (configuration not stated) | -1.788 |
| O=C(c1ccncc1F)N1CCN(CC2CC2)c2ncccc2C1 | 10.49 |
| Fc1ccc(-c2nnc(CN3CCCC3Cn3cccn3)o2)cc1 (configuration not stated) | 88.78 |
| Cc1cc(C2CCCN2CC(=O)N(CCC#N)c2ccccc2F)on1 (configuration not stated) | 6 |
| O=C(O)c1ccc(S(=O)(=O)Nc2ccccc2F)c(F)c1 | -2.05 |
| Cc1nc(CN2CCCC(CCNS(C)(=O)=O)C2)c[nH]1 (configuration not stated) | -5.765 |
| COc1cccc([C@@]2(O)CC[C@@H]3CN(C(=O)c4cn(C)nc4C)C[C@@H]32)c1 | 91.14 |
| CC(C)Nc1nc2c(s1)C(=O)CN(C(=O)NCCc1ccccc1)C2 | 113.9 |
| COc1ccc(C(=O)N2CC(=O)N(Cc3cccs3)CC(O)C2)cc1 (configuration not stated) | 106.6 |
| O=C(COC1CCCC1)N1CC[C@H]2OCC[C@@]2(COCC2CC2)C1 | 5.898 |
| COc1ccc([C@@H]2CN(c3cnccn3)C[C@H]2N(C)C)cc1 | 6.916 |
| CCNC(=O)NC[C@H]1Cn2c(-c3ccccc3)cnc2CO1 | -18.82 |
| CC(C)N(C)[C@@H]1CCN(Cc2ccoc2)[C@H]1Cc1ccccc1 | -14.75 |
| COCCN1CCN(CC(=O)N(C)Cc2ccc(F)cc2)CC1C (configuration not stated) | 0.8723 |
| CN(C)C[C@@H]1[C@H]2CN(C(=O)c3cc(=O)[nH]c4ccc(F)cc34)C[C@@H]12 | -6.499 |
| CN(C)C(=O)[C@@H]1CCO[C@@H]2CCN(Cc3ccccc3)C[C@@H]21.O=C(O)C(F)(F)F | -6.959 |
| O=C(C[C@H]1[C@H]2CN(C(=O)Cc3ccccn3)C[C@@H]12)Nc1cccnc1 | -5.449 |
| Cc1ccsc1CNC(=O)CSc1nnc[nH]1 | -7.3 |
| O=C([C@@H]1Cc2[nH]cnc2CN1CC1CC1)N1CCCC1 | 2.393 |
| CCC(CNC(=O)Cc1c(C)noc1C)N1CCCC1 (configuration not stated) | 6.109 |

| SMILES | Percent Effect [%] |
| --- | --- |
| Cc1cccc(N(CC(=O)N2CCCCC2)Cc2nc(=O)[nH][nH]2)c1 | -2.957 |
| CC(CS(C)(=O)=O)NCc1cc(Cl)ccc1F (configuration not stated) | 6.588 |
| FC(F)(F)c1ccc2[nH]c([C@H]3CCNC3)nc2c1 | -0.9457 |
| Cc1cnccc1CN1C[C@@H](O)[C@H](Oc2ccccc2)C1 | -5.554 |
| CN(CCc1ccccc1)C(=O)CN1C(=O)OC[C@@H]1c1ccccc1 | -12.26 |
| CSc1nccn1-c1cccc(C(=O)NCC(F)(F)F)c1 | 95.57 |
| CC(=O)Nc1nc(CN2CCCC2Cn2cncn2)cs1 (configuration not stated) | -0.3919 |
| CC(C)CS(=O)(=O)N1C[C@H]2C[C@H](C(=O)N(C)C)[C@@H](C1)O2 | 117.8 |
| COc1ccc2c(c1)OCC(Cc1ccc(N)cn1)C2 (configuration not stated) | -6.73 |
| O=C(CCNC(=O)NC1CCN(C2CC2)CC1)NCc1ccccc1 | -15.75 |
| CN(CC(=O)Nc1cc(-n2nnnc2C2CC2)ccc1F)C1CCC1 | -0.6608 |
| CCc1nc(C2CCCN2Cc2nc(Cc3ccccc3)no2)no1 (configuration not stated) | -2.634 |
| Cn1nc2c(cc1=O)CN(c1nc3ccccc3s1)CC2 | 9.519 |
| CN1CCN(C(=O)C2CCCN2c2ncnc3ccsc23)CC1 (configuration not stated) | -5.799 |
| COC1CCN(CCNC(=O)NC(C)c2cccc(Cl)c2)CC1 (configuration not stated) | 14.59 |
| Cc1cnn(CC2CCCN2C(=O)CCc2c(C)noc2C)c1 (configuration not stated) | 111.6 |
| O=C(c1ccccc1OCC1CC1)N1CCCC(n2ccnc2)C1 (configuration not stated) | 8.934 |
| CCc1cc(N2CCC(N[C@@H]3CS(=O)(=O)C[C@H]3O)CC2)nc(N(C)C)n1 | -8.378 |
| COCc1cncc2c1CCN(C(=O)c1ccc(C)o1)C2 | -6.966 |
| CCOc1ccc(S(=O)(=O)NC(=O)c2c(C)noc2C(C)C)cc1 | 3.193 |
| Cc1nc(CN2C(=O)COC3(CCN(Cc4ccsc4)CC3)C2C)cs1.O=C(O)C(F)(F)F (configuration not stated) | 114.5 |
| CNC(=O)CCc1cc(C2CCN(c3cnccn3)CC2)nc(C)n1 | 127.7 |
| c1cnn(C2CN(c3nc(-c4ccncc4)nc4c3CCC4)C2)c1 | -0.2642 |
| CCOCCCC(=O)N1CCN(C(=O)Cc2cccc(OC)c2)CC1 | -5.603 |

| SMILES | Percent Effect [%] |
| --- | --- |
| Cn1nc(CNC(=O)c2ccc3nsnc3c2)c2c1CCOC2 | 120.7 |
| CC(=O)NCCn1ccc(-c2ccccn2)n1 | 104.5 |
| Cc1ccc(F)c(CNc2ccn(CCC(N)=O)n2)c1 | -13.86 |
| O=C(NCCC1CCCO1)c1ccccc1N1CCOCC1 (configuration not stated) | -10.37 |
| CN1CCC(N2CCC(C(=O)N(C)C)CC2)CC1.O=C(O)C(F)(F)F.O=C(O)C(F)(F)F | 107.5 |
| CC(c1cccc(S(N)(=O)=O)c1)N(C)CCCOc1ccccc1 (configuration not stated) | 114.5 |
| COc1ccc(C(C)N2CCN(Cc3nccn3C)CC2)cc1Cl (configuration not stated) | -0.7599 |
| CNc1cc(CNC(=O)c2ccncc2)nc(-c2ccncc2)n1 | 109.4 |
| CCc1cc(N2CCC(NC3CCOCC3)CC2)nc(N(C)C)n1 | -0.7364 |
| CN(Cc1ccsc1)C(=O)Nc1ccc(=O)n(C)c1 | -4.532 |
| COC(=O)c1sc2nc3c(c(C(F)(F)F)c2c1N)CN(C(C)=O)CC3 | 5.653 |
| Cc1ccccc1SCC(=O)N[C@H]1CC[C@H](n2cnnc2)CC1 | -8.466 |
| CN(C)[C@H]1CCN(c2ccnc(C(=O)NCc3ccco3)c2)C1 | -12.58 |
| O=C(Cn1cc(I)cn1)N1CCNC1=O | 104.2 |
| COc1cccc(CC(=O)N2CCCN(c3ccnc(C)c3)CC2)c1 | -23.77 |
| Cc1nn(C)c(C)c1CN(C)S(=O)(=O)c1c(C)n[nH]c1C | 32.27 |
| O=C(Cc1ccc(F)cc1)NCCNCC1CNc2ccnn2C1 (configuration not stated) | -7.839 |
| CC(=O)N1CCCC2(CN(Cc3ccccc3C(F)(F)F)CCO2)C1 (configuration not stated) | -3.341 |
| O=C(NCC1CCCN(Cc2cccc3nonc23)C1)c1ccc[nH]1 (configuration not stated) | 22.2 |
| Cc1nc(-c2ccco2)ccc1C(=O)N1CCc2nnc(N)cc2C1 | -5.155 |
| CN(CCCc1cnn(C)c1)c1nccc(-c2cc(C(=O)O)ccn2)n1 | 108.4 |
| CN(C)c1cc(C(F)(F)F)nc(N2CCCC2c2ccccn2)n1 (configuration not stated) | 96.36 |
| COCCC(C)NC(=O)Nc1ccc(N2CCOC2=O)c(OC)c1 (configuration not stated) | -2.31 |
| CCn1cnnc1Cn1cccc(C(F)(F)F)c1=O | -0.03218 |
